Measurements reported in paper PMC7819943, “Rice protein-binding microarrays: a tool to detect cis-acting elements near promoter regions in rice”.
The full ranking holds about 35,000 sequences; the median of “fluorescence intensity (a.u.)” is about 10,000, and the highest 2% start at about 52,000. This excerpt belongs to a sample that is enriched for the highest values.

What follows are sequences tested against T1, OsWOX13 (Oryza sativa, UniProt Q5QMM3 1-267) (assay: protein-binding microarray (RPBM); PBS, 2% BSA, 51.3 ng/ul salmon testes DNA, 50 uM zinc acetate, 200 nM TF, 25 C, 1 h; high values mean tight binding). Details: protein: recombinant; tags: N-terminal polyhistidine and DsRed monomer fusion (pET32a); label: CyDye5-dUTP incorporated in the synthesized complementary strand; 3' TTTTT single-stranded linker to array surface; dsDNA, one strand shown.
T1 sequence: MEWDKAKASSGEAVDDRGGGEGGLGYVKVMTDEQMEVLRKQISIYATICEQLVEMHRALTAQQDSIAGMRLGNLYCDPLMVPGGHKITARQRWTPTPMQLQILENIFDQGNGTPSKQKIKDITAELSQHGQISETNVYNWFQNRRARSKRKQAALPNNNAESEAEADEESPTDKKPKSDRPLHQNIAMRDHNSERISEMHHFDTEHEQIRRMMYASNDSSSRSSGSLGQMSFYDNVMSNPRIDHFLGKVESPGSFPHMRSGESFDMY
Method in brief: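 In PBS with 2% BSA, salmon testes DNA and 50 µM zinc acetate, 200 nM protein was incubated on a custom Agilent array at 25 °C for 1 h and then washed off. The array had been made double-stranded by primer extension with Cy5-dUTP and blocked with 2% BSA. The proteins were transcription factors fused N-terminally to polyhistidine and DsRed, expressed in E. coli BL21-CodonPlus and purified on Ni–NTA. The binding signal is per-feature fluorescence intensity (arbitrary units) from an Axon 4000B scanner.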

Compared with “TATCTGATGAGAGCAGATTGCCACACATCACAGCATGCAGCGGAGTCACCTAGTGCAG”, “AACACAGGCTGATGAATGATGATTGAATGAACAGAGACAACGGAGTCACCTAGTGCAG” is higher in binding signal: 10300 fluorescence intensity (a.u.) for the first, 22900 fluorescence intensity (a.u.) for the second.

First: ATTGCTGATTGAGCATGTAGACATTGCTAGTGGTAGTACGCGGAGTCACCTAGTGCAG
Second: ATGATTGACAAGATGAATCAGCACGCTGTTGGAAAAGGGACGGAGTCACCTAGTGCAG
The binding signal of the first is higher: 58000 fluorescence intensity (a.u.) for the first, 55400 fluorescence intensity (a.u.) for the second.

Going from “TGGCTGCTGATTGCAACAGTGGTACTGACATTAGCAGCAGCGGAGTCACCTAGTGCAG” to “CACCATGATTGATTGCTCCATGCACACACATTGAGACACGCGGAGTCACCTAGTGCAG”, the binding signal rises from 16300 fluorescence intensity (a.u.) to 59700 fluorescence intensity (a.u.).

Compared with “ATTTGATTTGATCACAACACATTAGCTTGGTTGCTCCATGCGGAGTCACCTAGTGCAG”, “AGTGATTATTTATTGGAGTACGATTGAGACCCTTGGTACGCGGAGTCACCTAGTGCAG” is lower in binding signal: 41800 fluorescence intensity (a.u.) for the first, 33400 fluorescence intensity (a.u.) for the second.

Compared with “TTACACTGATTGATGCTCCACATGAACACCACATGCATTTCGGAGTCACCTAGTGCAG”, “ATTGATGAATGTTGACAAACCTGGTTTGATTTGGAGGGAACGGAGTCACCTAGTGCAG” is lower in binding signal: 32600 fluorescence intensity (a.u.) for the first, 23500 fluorescence intensity (a.u.) for the second.

Going from “ATTATGTAAATTTTGACTAATGTTTAGTCGAAGTGCAAGTCGGAGTCACCTAGTGCAG” to “TGTCACAAATCTAATGGTATAATTAGTTCATAGTTCGGATCGGAGTCACCTAGTGCAG”, the binding signal rises from 8100 fluorescence intensity (a.u.) to 8340 fluorescence intensity (a.u.).

First: TCTAAATTTTCATGACATGGTACCATACTACAAATCCATCCGGAGTCACCTAGTGCAG
Second: TTTAGACAGTAATTAAAGTCGAATTACATTGCATTGTTCGCGGAGTCACCTAGTGCAG
The binding signal of the first is lower: 9500 fluorescence intensity (a.u.) for the first, 40300 fluorescence intensity (a.u.) for the second.

Compared with “GTAATTGGGAGGGAATTTCTCCTTTACTTCGCCTAAACAACGGAGTCACCTAGTGCAG”, “TCTAACTGTGGATAATATCTGACAGGAAATTTGATATCAACGGAGTCACCTAGTGCAG” is lower in binding signal: 14100 fluorescence intensity (a.u.) for the first, 6210 fluorescence intensity (a.u.) for the second.

Going from “TGTTGGTTAAGTAATTAATTAAGTCTTGGCTATTGGCGATCGGAGTCACCTAGTGCAG” to “TCGTAAAATTAATTGTAAATTGTAATATGATAACAAGGCCCGGAGTCACCTAGTGCAG”, the binding signal rises from 13500 fluorescence intensity (a.u.) to 33100 fluorescence intensity (a.u.).

Compared with “GTGCTTTAATCAGTAATTTTGCAATTGCTTTTGAATTTCACGGAGTCACCTAGTGCAG”, “ACTTTTCAGTTACATCATCTCTAATTTCAATTGAAATCCACGGAGTCACCTAGTGCAG” is higher in binding signal: 5640 fluorescence intensity (a.u.) for the first, 7120 fluorescence intensity (a.u.) for the second.

Going from “GAGTTTAATTAATTAATTTCTTAAAATTGATGTCATCACACGGAGTCACCTAGTGCAG” to “TCTTAATTGAAAGAGTTTTCATCATGTCTTTCAGTCACCACGGAGTCACCTAGTGCAG”, the binding signal falls from 54800 fluorescence intensity (a.u.) to 53900 fluorescence intensity (a.u.).

Going from “AGTTTTCAAAATTTGACTTTAAAATTTAAATCTTAAATCACGGAGTCACCTAGTGCAG” to “CAAAATTATCTAATTGATGACTATTTCTAAATACACATCACGGAGTCACCTAGTGCAG”, the binding signal rises from 3970 fluorescence intensity (a.u.) to 41800 fluorescence intensity (a.u.).

First: CTAATCAAAATGTAATTAACTCATTTATATATTACGGAAACGGAGTCACCTAGTGCAG
Second: TCGATCTCCATTAATTATCCAACGACGACACGACGACGCACGGAGTCACCTAGTGCAG
The binding signal of the first is higher: 21800 fluorescence intensity (a.u.) for the first, 5720 fluorescence intensity (a.u.) for the second.

Going from “GGGTCAGGGTGGGCGTGGATTGATATTTTAATACGAATAACGGAGTCACCTAGTGCAG” to “TGCACGCTAATTTGCCTTGCTGCTGCTGCTACTAGGGCGGCGGAGTCACCTAGTGCAG”, the binding signal falls from 10800 fluorescence intensity (a.u.) to 4920 fluorescence intensity (a.u.).

Compared with “GCTGATGACTTTTCTCCCGGTTTCATATTTTCTTTTAGAACGGAGTCACCTAGTGCAG”, “GAACGGAGGATGCTGAGCTCTCTTATGAGGTCTATTTTCCCGGAGTCACCTAGTGCAG” is higher in binding signal: 8420 fluorescence intensity (a.u.) for the first, 65100 fluorescence intensity (a.u.) for the second.

Going from “GTTTAATTAATTATATGTTAATGATTTTCTTTTCATGCCCCGGAGTCACCTAGTGCAG” to “TATGATTTATAAATTAATGGATTTAAAGTTTTAAGTTAATCGGAGTCACCTAGTGCAG”, the binding signal falls from 65400 fluorescence intensity (a.u.) to 43900 fluorescence intensity (a.u.).

Compared with “ACTTAATTATGTTGTGGTTAATTAGCCCCGAAATGGTCGTCGGAGTCACCTAGTGCAG”, “TAGATGAGTTAAATATAATTATTTGTATGTTTTAATAAATCGGAGTCACCTAGTGCAG” is lower in binding signal: 52900 fluorescence intensity (a.u.) for the first, 3630 fluorescence intensity (a.u.) for the second.

Compared with “GATTAATGATTAATTAATAATATGTTAATGAGTTTTATCCCGGAGTCACCTAGTGCAG”, “AGCCTAATTAATTCGTCATTAGCATATGTGGGTTATTATACGGAGTCACCTAGTGCAG” is lower in binding signal: 52500 fluorescence intensity (a.u.) for the first, 27800 fluorescence intensity (a.u.) for the second.

Going from “CATGATTTTACTTTCTTTTCAGGTCTTAGGAGTGAGCTTCCGGAGTCACCTAGTGCAG” to “TTAATTAATAATATGTTAATGATTTTCTCATCTTACCTTACGGAGTCACCTAGTGCAG”, the binding signal rises from 9930 fluorescence intensity (a.u.) to 13400 fluorescence intensity (a.u.).

Compared with “TTAAAATTTATATGTTAAATTATAGTGGTTTAAAATTTCACGGAGTCACCTAGTGCAG”, “GTCATTTTAATTGCAAATGCTTTTATATGTTGTTTCTTTCCGGAGTCACCTAGTGCAG” is lower in binding signal: 8530 fluorescence intensity (a.u.) for the first, 6630 fluorescence intensity (a.u.) for the second.

Going from “GAGATAGAGATAATAGAAAGATTAAACAAGATTCGATAGACGGAGTCACCTAGTGCAG” to “CGAGATAAATCACGGTAATCACAGCAACAGCAACAGCAACCGGAGTCACCTAGTGCAG”, the binding signal rises from 3590 fluorescence intensity (a.u.) to 10400 fluorescence intensity (a.u.).
